Assay [1] is described as follows: Nuclear factor erythroid 2-related factor 2/antioxidant responsive element (Nrf2/ARE) small molecule agonists: qHTS cell viability counter screen in human keratinocytes (AID 1919968; active means well fitted curve in the direction sought with a large enough effect in the repeat runs; an effect the other way counts as inactive or inconclusive; further: nearly all actives have a fitted effect of over 55% in size; further: potency means the concentration at half of the fitted maximal effect). An outline of the steps: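 After a 5 h attachment period, ARE-reporter keratinocytes were dosed with compounds in DMSO and then cultured 23 h at 37 C. Cell viability came from CellTiter-Fluor signal read after a further 1 h.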
(qHTS replaces the single test concentration by a dilution series.)

Assay [2] concerns the target Gonadotropin-releasing hormone receptor (Homo sapiens) (UniProt P30968). Kind of assay: Human gonadotropin-releasing hormone receptor (GnRHR) small molecule agonists, calcium flux assay in GnRHR-HEK293 cells (AID 1920063). Further: nearly all actives have a fitted effect of over 35% in size. In short, it runs like this:
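We seeded human GnRHR-expressing HEK293 cells for 18 hours, loaded them with calcium dye for an hour at 37 C, added test compounds, and recorded fluorescence intensity kinetically for three minutes.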
On the technique in general: Calcium assays in cells follow changes in intracellular calcium, usually with a dye or a luminescent sensor.

Assay [3] deals with KiSS-1 receptor (Homo sapiens) (UniProt Q969F8). Kind of assay: Human kisspeptin (KISS1R) small molecule agonists, calcium flux assay in KISS1R-HEK293 cells (AID 1920064; active means well fitted curve in the direction sought with a large enough effect in the repeat runs; an effect the other way counts as inactive or inconclusive). An outline of the steps:
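Kinetic calcium assay, 1 s sampling over 3 min at Ex/Em 480/540, in HEK293 cells engineered with human KISS1R; compounds delivered in DMSO after 1 h dye loading.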

A short description of assay [4]: G protein-coupled receptor (GPCR) small molecule agonists, calcium flux assay: HEK293 wild type cell line counter screen (AID 1920065). In short, it runs like this: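 Calcium-sensitive dye, loaded 1 h at 37 C into cells cultured 18 h, reports compound-evoked calcium release as fluorescence (Ex/Em 480/540), measured over 3 min. Agonist mode; 15-point titrations, triplicate.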

Assay [5] is described as follows: p53 small molecule agonists, cell-based qHTS assay with human liver microsomes (AID 1963577). An outline of the steps:
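Cells carrying a p53-responsive bla reporter were rested 5 h (37 C, 5% CO2) before compound transfer. Human liver microsomes plus NADPH, 0.5 mg/mL final apiece, supplied metabolism during the 16 h 37 C exposure.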

Assay [6] in a line: p53 small molecule agonists, cell-based qHTS assay with human liver microsomes: qHTS cell viability counter screen (AID 1963579). Further: nearly all actives have a fitted effect of over 45% in size. An outline of the steps: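 Seed p53RE-bla cells at 4,000 per well; incubate 5 h at 37 C; add compound, human liver microsomes and NADPH; incubate 16 h at 37 C; add CellTiter-Glo; after 30 min at room temperature, read luminescence.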
Assay [7] is described as follows: p53 small molecule agonists, cell-based qHTS assay with rat liver microsomes: qHTS cell viability counter screen (AID 1963580). Further: nearly all actives have a fitted effect of over 45% in size. In short, it runs like this: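 p53RE-bla HCT-116 cells were exposed 16 h at 37 C to compounds with rat liver microsomes (0.5 mg/mL) and NADPH (0.5 mg/mL). Viability was measured in the same wells as ATP content by CellTiter-Glo luminescence.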

The nature of assay [8]: p53 small molecule agonists, cell-based qHTS assay: qHTS cell viability counter screen (AID 1963581). Further: nearly all actives have a fitted effect of over 45% in size. An outline of the steps:
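Following 5 h attachment, HCT-116 p53RE-bla cells took up compound for 16 h at 37 C; the reporter was read with B/G FRET substrate (2 h RT), and viability then via CellTiter-Glo ATP luminescence.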

For assay [9], the target named is 5-hydroxytryptamine receptor 2A (Homo sapiens) (UniProt P28223). Description: 5-hydroxytryptamine receptor 2A (HTR2A) small molecule antagonists, cell-based qHTS assay (AID 1963586). Further: nearly all actives have a fitted effect of over 45% in size. Further: potency means the concentration at half of the fitted maximal effect. An outline of the steps: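 Antagonist-mode intracellular calcium assay: DOI (4 nM) added after 5 min compound pre-incubation at room temperature to dye-loaded HTR2A-CHO cells. Fluorescence followed for 3 min, sampled every second.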

Assay [10] shares this target. Kind of assay: 5-hydroxytryptamine receptor 2A (HTR2A) small molecule agonists, cell-based qHTS assay (AID 1963587). Further: nearly all actives have a fitted effect of over 30% in size. In short, it runs like this:
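CHO cells stably expressing human HTR2A, plated 18 h, loaded with calcium dye 1 h at 37 C. Agonist mode: compounds added and intracellular calcium fluorescence recorded kinetically for 2 min at 1 sec intervals.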

For assay [11], the target named is Muscarinic acetylcholine receptor M1 (Homo sapiens) (UniProt P11229). Kind of assay: Cholinergic receptor muscarinic 1 (CHRM1) small molecule antagonists, cell-based qHTS assay (AID 1963588). Further: nearly all actives have a fitted effect of over 40% in size. Further: potency means the concentration at half of the fitted maximal effect. An outline of the steps: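 CHRM1-CHO calcium-flux assay, antagonist mode. Cells were seeded 18 h, dye-loaded 1 h at 37 C and given compound for 5 min at RT, then acetylcholine was added at 50nM. FDSS fluorescence was read 3 min; 15 concentrations, three runs.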

Assay [12] shares this target. Description: Cholinergic receptor muscarinic 1 (CHRM1) small molecule agonists, cell-based qHTS assay (AID 1963589). Further: nearly all actives have a fitted effect of over 35% in size. In short, it runs like this:
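Measures agonist-induced intracellular calcium rise. Stable human CHRM1 CHO line, 1 h dye load at 37 C, compounds from DMSO, kinetic fluorescence read.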

Assay [13] is described as follows: cAMP Responsive Elements (CRE) small molecule agonists, cell-based qHTS assay (AID 1963590). In short, it runs like this:
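A CRE-responsive beta-lactamase reporter in HEK 293T cells was used. Treatment ran 3 h at 37 C; detection used LiveBLAzer B/G FRET substrate for 2 h at room temperature.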

A short description of assay [14]: cAMP Responsive Elements (CRE) small molecule antagonists, cell-based qHTS assay (AID 1963591; active means well fitted inhibition curve with a large enough effect in the signal ratio in the repeat runs, not every such curve was filed as active; the % refers to the signal ratio; further: potency means the concentration at half of the fitted maximal effect). In short, it runs like this:
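HEK293T cells carrying a CRE-driven beta-lactamase reporter receive compound and NKH477 (0.25 uM final) for 3 h. Fluorescence from LiveBLAzer B/G FRET substrate is read after 2 h at room temperature.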

Assay [15] addresses Beta-2 adrenergic receptor (Homo sapiens) (UniProt P07550). Description: Adrenergic beta2 receptor (ADRB2) small molecule antagonists, cell-based qHTS assay (AID 1963592). Further: nearly all actives have a fitted effect of over 50% in size. Further: potency means the concentration at half of the fitted maximal effect. An outline of the steps: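 Cells (CHO, stable ADRB2 overexpression) incubated 18-20hr at 37C; compounds added from DMSO; agonist mix (1nM isoproterenol, 100uM IBMX, 25uM Ro-20-1724) added; 0.5hr RT; d2-cAMP and anti-cAMP-cryptate added; 1hr RT; 665/615 nm read.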

Assay [16] shares this target. Kind of assay: Adrenergic beta2 receptor (ADRB2) small molecule agonists, cell-based qHTS assay (AID 1963593).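 Further: CHO cells stably overexpressing human ADRB2.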 An outline of the steps: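 CHO cells stably over-expressing ADRB2 were plated overnight at 37C, then dosed with compounds plus a stimulation mix containing 100uM IBMX and 25uM Ro-20-1724 for 0.5hr at room temperature. cAMP was measured by HTRF competition, 1hr.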

Assay [17] addresses D(2) dopamine receptor (Homo sapiens) (UniProt P14416). Description: Dopamine D2 receptor (DRD2) small molecule agonists, cell-based qHTS assay (AID 1963594). Further: nearly all actives have a fitted effect of over 35% in size. Further: potency means the concentration at half of the fitted maximal effect. An outline of the steps:
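HEK293 cells stably expressing human DRD2, pre-treated with PDE inhibitor Ro20-1724 (0.1 mM final) and compound 10 min at room temperature, then stimulated with NKH477 (200nM […]) for 30 min. cAMP read by HTRF (665/620 nm).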

The target is the same in assay [18]. Kind of assay: Dopamine D2 receptor (DRD2) small molecule antagonists, cell-based qHTS assay (AID 1963595; active means well fitted inhibition curve with a large enough effect in the signal ratio in the repeat runs, with a control signal flat; the % refers to the signal ratio). An outline of the steps:
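Stable D2 receptor HEK293 line, 24 h after seeding. Compound preincubated 10 min, then quinpirole (12 nM) with forskolin analogue NKH477 (200 nM), 30 min, room temperature. Detection by time-resolved FRET of cAMP.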

Assay [19] is described as follows: p53 small molecule agonists, cell-based qHTS assay with rat liver microsomes (AID 1963578). In short, it runs like this: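 Fluorescence from a beta-lactamase reporter under a p53 response element was measured after cells had been incubated 16 h at 37 C with test compound and rat liver microsomes plus NADPH (0.5 mg/mL final each).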
Assay [20] in a line: p53 small molecule agonists, cell-based qHTS assay (AID 1963582; active means well fitted activation curve with a large enough effect in the signal ratio in the repeat runs, not every such curve was filed as active; the % refers to the signal ratio). An outline of the steps:
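In this cell-based concentration-response screen, a p53 response element drives beta-lactamase; cells received DMSO-borne compounds after 5 h culture and were incubated a further 16 h before FRET substrate development.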

A number with no mark means an inactive call. Records with an inconclusive call do not appear. The source made the active and inactive calls. Unless noted, the call rests on the fitted dose curve.

Beta-2 adrenergic receptor (Homo sapiens), sequence (P07550 whole entry, looked up): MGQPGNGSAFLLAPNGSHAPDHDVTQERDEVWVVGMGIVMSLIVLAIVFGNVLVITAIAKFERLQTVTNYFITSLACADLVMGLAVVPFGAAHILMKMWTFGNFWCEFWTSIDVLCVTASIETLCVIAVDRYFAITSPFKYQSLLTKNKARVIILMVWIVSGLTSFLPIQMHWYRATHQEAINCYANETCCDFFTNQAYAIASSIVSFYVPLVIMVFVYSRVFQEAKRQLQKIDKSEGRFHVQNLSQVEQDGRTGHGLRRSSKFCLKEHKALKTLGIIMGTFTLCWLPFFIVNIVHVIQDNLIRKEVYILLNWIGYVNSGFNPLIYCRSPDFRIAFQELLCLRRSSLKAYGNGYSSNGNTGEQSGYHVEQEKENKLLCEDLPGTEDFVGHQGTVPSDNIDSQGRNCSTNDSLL
D(2) dopamine receptor (Homo sapiens), sequence (P14416 whole entry, looked up): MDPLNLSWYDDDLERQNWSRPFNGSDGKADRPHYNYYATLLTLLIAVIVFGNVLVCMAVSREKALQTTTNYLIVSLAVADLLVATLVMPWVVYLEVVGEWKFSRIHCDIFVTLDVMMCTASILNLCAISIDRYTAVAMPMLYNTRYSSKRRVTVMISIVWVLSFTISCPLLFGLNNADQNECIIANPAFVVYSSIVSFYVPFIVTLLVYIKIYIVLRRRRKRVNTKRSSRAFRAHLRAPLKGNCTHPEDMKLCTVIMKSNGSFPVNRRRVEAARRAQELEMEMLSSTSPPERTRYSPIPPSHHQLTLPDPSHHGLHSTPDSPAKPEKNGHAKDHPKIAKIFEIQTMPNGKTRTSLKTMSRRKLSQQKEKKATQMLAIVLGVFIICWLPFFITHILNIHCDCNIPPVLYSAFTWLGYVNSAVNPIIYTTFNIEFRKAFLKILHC
KiSS-1 receptor (Homo sapiens), sequence (Q969F8 whole entry, looked up): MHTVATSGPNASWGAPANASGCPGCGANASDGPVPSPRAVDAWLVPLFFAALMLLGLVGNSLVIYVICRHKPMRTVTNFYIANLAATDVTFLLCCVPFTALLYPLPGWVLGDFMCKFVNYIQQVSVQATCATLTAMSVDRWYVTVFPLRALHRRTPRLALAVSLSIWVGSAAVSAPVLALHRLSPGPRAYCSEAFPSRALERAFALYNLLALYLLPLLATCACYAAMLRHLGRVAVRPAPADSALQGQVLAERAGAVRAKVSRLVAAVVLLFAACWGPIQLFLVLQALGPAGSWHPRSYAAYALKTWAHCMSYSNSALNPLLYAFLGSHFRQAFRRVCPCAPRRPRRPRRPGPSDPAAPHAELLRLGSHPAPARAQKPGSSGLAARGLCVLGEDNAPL
Muscarinic acetylcholine receptor M1 (Homo sapiens), sequence (P11229 whole entry, looked up): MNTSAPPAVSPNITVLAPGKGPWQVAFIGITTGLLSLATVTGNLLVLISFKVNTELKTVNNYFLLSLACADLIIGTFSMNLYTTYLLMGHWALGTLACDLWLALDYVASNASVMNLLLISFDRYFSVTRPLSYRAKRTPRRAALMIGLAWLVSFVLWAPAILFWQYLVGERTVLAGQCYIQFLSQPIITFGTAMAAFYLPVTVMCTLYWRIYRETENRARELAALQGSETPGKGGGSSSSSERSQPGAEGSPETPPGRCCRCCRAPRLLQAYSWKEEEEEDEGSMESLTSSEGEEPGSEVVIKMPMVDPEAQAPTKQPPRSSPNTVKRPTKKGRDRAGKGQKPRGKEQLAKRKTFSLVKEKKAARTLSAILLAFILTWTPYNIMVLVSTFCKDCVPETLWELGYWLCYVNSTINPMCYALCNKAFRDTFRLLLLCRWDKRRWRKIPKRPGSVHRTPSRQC
5-hydroxytryptamine receptor 2A (Homo sapiens), sequence (P28223 whole entry, looked up): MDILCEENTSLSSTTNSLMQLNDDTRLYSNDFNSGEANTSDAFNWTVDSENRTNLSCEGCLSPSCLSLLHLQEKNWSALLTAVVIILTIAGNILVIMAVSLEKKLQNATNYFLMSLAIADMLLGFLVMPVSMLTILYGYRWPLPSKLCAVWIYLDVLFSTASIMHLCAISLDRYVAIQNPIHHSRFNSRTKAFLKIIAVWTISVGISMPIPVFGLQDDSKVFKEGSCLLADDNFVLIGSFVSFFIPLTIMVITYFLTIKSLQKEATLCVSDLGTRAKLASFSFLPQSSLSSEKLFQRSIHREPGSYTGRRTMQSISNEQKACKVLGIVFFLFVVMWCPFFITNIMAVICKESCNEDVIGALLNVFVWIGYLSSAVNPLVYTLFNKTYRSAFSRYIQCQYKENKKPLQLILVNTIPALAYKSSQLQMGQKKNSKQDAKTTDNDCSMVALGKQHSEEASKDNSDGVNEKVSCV
Gonadotropin-releasing hormone receptor (Homo sapiens), sequence (P30968 whole entry, looked up): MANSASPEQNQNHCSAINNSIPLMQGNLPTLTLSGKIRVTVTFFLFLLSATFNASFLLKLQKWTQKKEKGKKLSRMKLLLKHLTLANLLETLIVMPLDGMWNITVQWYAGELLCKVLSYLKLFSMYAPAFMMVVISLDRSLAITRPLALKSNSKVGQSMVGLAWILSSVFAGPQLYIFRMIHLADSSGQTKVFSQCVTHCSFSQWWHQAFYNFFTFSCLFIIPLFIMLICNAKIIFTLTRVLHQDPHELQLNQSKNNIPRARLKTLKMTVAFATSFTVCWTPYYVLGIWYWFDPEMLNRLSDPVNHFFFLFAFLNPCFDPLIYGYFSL

`CCCOC(=O)c1c(Cl)c(Cl)c(Cl)c(Cl)c1C(=O)OCCC`: the Potency entry in assay [1], in [2], in [3], in assay [4], in [5] and in assay [6] was “inactive” in each case. In addition, the Potency result in assay [7], in assay [8], in assay [9], in [10], in assay [11] and in assay [12] was “inactive” in each case. The Potency result in [13], in [14], in assay [15], in assay [16], in [17] and in [18] was “inactive” in each case.

Consider `O=C(O)c1ccccc1C(=O)OCc1ccccc1`, for which the Potency entry in assay [1], in [2], in assay [3], in [4], in assay [5] and in assay [19] was “inactive” each time. Besides, the Potency result in assay [7], in assay [8], in assay [20], in assay [9], in assay [11] and in [12] was “inactive” each time. Further, the Potency result in assay [14], in assay [15], in assay [17] and in [18] was “inactive” throughout.

For the molecule `CCOC(=O)c1ccc(C2CCC(NC[C@H](O)COc3ccc(O)c(NS(C)(=O)=O)c3)CC2)cc1` (stereo partly drawn), the Potency in assay [1] is 56.4 µM (active); in assay [11], 8.69 µM (active); in [15], 7.96 µM (active); in assay [17], 0.0796 µM (active). For the same molecule, the Potency entry in assay [2], in assay [3], in assay [4], in assay [5], in [6] and in [7] was “inactive” in each case. Further, the Potency result in assay [8], in [9], in assay [10] and in assay [12] was “inactive” throughout.

Consider `c1ccc2occc2c1`, for which the Potency entry in assay [1], in assay [2], in assay [3], in assay [4], in [5] and in assay [19] was “inactive” throughout. For the same molecule, the Potency entry in assay [10], in [13], in assay [14] and in assay [18] was “inactive” each time. The Potency in assay [9] was 0.375 µM (active).

With `CCN(CCC#N)c1ccc(N=Nc2c(Cl)cc([N+](=O)[O-])cc2Cl)cc1`, the Potency result in assay [1], in assay [2], in [3], in assay [4], in assay [5] and in assay [6] was “inactive” throughout. Further, the Potency result in assay [7], in [8], in assay [20], in [9], in assay [10] and in assay [11] was “inactive” in each case. Moreover, the Potency entry in assay [13], in assay [14], in assay [15], in [17] and in assay [18] was “inactive” in each case.

For `COC(C(=O)O)c1ccccc1` (stereo not drawn), the Potency result in assay [1], in assay [2], in [3], in assay [4], in assay [5] and in [6] was “inactive” each time. For the same molecule, the Potency entry in assay [7], in [8], in assay [20], in assay [9], in [10] and in assay [12] was “inactive” throughout. Also, the Potency result in assay [13], in assay [14], in [15], in assay [16], in assay [17] and in [18] was “inactive” in each case.

Regarding `O=C(c1ccccc1)c1cc(Cl)ccc1O`, the Potency result in [1], in assay [2], in assay [3], in assay [4], in assay [5] and in [19] was “inactive” each time. The Potency result in assay [7], in [8], in assay [20], in assay [9], in assay [10] and in [12] was “inactive” in each case. The Potency entry in assay [15] and in assay [18] was “inactive” each time. Moreover, the Potency was 20 µM (active) in assay [11] and 41.1 µM (active) in [14].

Consider `COC(=O)/C=C(\C)CCC=C(C)C`, for which the Potency entry in [1], in assay [2], in [3], in assay [4], in assay [5] and in [6] was “inactive” each time. The Potency result in [7], in assay [8], in [20], in assay [9], in assay [10] and in assay [11] was “inactive” in each case. In addition, the Potency result in [12], in assay [13], in [14], in [15], in assay [17] and in assay [18] was “inactive” each time.

The values above are taken from PubChem BioAssay (Tox21).
